According to PubChem BioAssay (NCI):
This is part of a sample that, as a whole, favours compounds with a hit. Of some 83,000 tested, about 20% had one in any assay.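 A percent growth of 40 corresponds to 60% growth inhibition; 0 means no net growth; -100 means all cells died. Active threshold: below 10.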 Unmarked numbers belong to inactive results. The source made the active and inactive calls.

Experiments:
Test in all cases: NCI-60 one-dose screen, 48 h (100 = growth as untreated, 0 = no growth, -100 = all killed)
Details in all cases: 10 µM unless noted
SR leukemia = system: SR leukemia
RPMI-8226 leukemia = system: RPMI-8226 leukemia
OVCAR-8 ovarian = system: OVCAR-8 ovarian
OVCAR-5 ovarian = system: OVCAR-5 ovarian
OVCAR-4 ovarian = system: OVCAR-4 ovarian
SK-OV-3 ovarian = system: SK-OV-3 ovarian
IGROV1 ovarian = system: IGROV1 ovarian
OVCAR-3 ovarian = system: OVCAR-3 ovarian
HS 578T breast = system: HS 578T breast
NCI/ADR-RES ovarian = system: NCI/ADR-RES ovarian
T-47D breast = system: T-47D breast
BT-549 breast = system: BT-549 breast
MDA-MB-435 melanoma = system: MDA-MB-435 melanoma
SW-620 colon = system: SW-620 colon
MCF7 breast = system: MCF7 breast
HCT-116 colon = system: HCT-116 colon
HCC-2998 colon = system: HCC-2998 colon
KM12 colon = system: KM12 colon

Structure (SMILES)	growth (SR leukemia)	growth (RPMI-8226 leukemia)	growth (OVCAR-8 ovarian)	growth (OVCAR-5 ovarian)	growth (OVCAR-4 ovarian)	growth (SK-OV-3 ovarian)	growth (IGROV1 ovarian)	growth (OVCAR-3 ovarian)	growth (HS 578T breast)	growth (NCI/ADR-RES ovarian)	growth (T-47D breast)	growth (BT-549 breast)	growth (MDA-MB-435 melanoma)	growth (SW-620 colon)	growth (MCF7 breast)	growth (HCT-116 colon)	growth (HCC-2998 colon)	growth (KM12 colon)
COc1ccc(Nc2ncc(Br)c(NCCCNC(=O)c3cccs3)n2)cc1	31.5%	27.3%	32.7%	60.6%	57.7%	49.2%	21%	26.6%	30.9%	46.5%	46.2%	45.6%	59%	24.7%	42.9%	26.2%	80.6%	20.6%
CC1CCN(S(=O)(=O)c2ccc(S(=O)(=O)N3CCCC(c4nc5c(nnn5Cc5cccc(Cl)c5)c(=O)[nH]4)C3)cc2)CC1 (stereo unspecified)	10.5%	19.9%	61.5%	97.1%	64.5%	72.9%	60%	34.3%	33.1%	88.6%	50.3%	67.9%	-30.9% (active)	33.4%	23.3%	15.1%	70.8%	39.3%
O=C(Nc1cccc(-c2ccc(N3CCOCC3)nn2)c1)Nc1cccc(C(F)(F)F)c1	60.4%	31.4%	35.4%	125%	73.3%	104%	97.1%	74.3%	91.6%	72.2%	8.63% (active)	40.9%	69.7%	110%	55.3%	68.2%	109%	55.5%
CN(/C(N)=N/N=C/c1c2ccccc2cc2ccccc12)C1CCCCC1	0.552% (active)	2.66% (active)	56.3%	78.8%	27.6%	66%	40.3%	58.8%	66.6%	45%	30.8%	67.7%	57.5%	58.6%	32.8%	15.9%	-69.9% (active)	59.6%
NC(N)=NCCCCCNc1noc(Cc2c[nH]c3cc(Br)ccc23)n1	98.3%	39.6%	64.6%	85.4%	67.5%	83.7%	56.3%	33.4%	56.9%	101%	59.2%	66.5%	87.7%	92.2%	77.2%	77.2%	76.1%	45.1%
Nc1cnc(C(=O)NNc2nc3cc(F)ccc3n3cccc23)cn1	25.5%	52.6%	27.6%	56.6%	31.3%	37.9%	26%	20.9%	80.4%	16.2%	35.5%	52.9%	38.9%	36%	16.6%	36%	48.4%	24.7%
O=C1/C=C/[C@@H](O)[C@@H]2C[C@@H](O)C[C@H]2/C=C/CCC[C@H](CCc2ccccc2)O1	9.67% (active)	10.7%	14.4%	19.8%	24.9%	28.2%	14.7%	-42.1% (active)	47.8%	5.65% (active)	15.1%	9.81% (active)	5.95% (active)	-9.76% (active)	-3.62% (active)	-73.6% (active)	15.9%	-50.5% (active)
Cc1ccc(-c2nc([P+](c3ccccc3)(c3ccccc3)c3ccccc3)c(S(=O)(=O)c3ccc(C)cc3)o2)cc1	-10.9% (active)	-28.2% (active)	8.26% (active)	25.1%	14.2%	64.8%	26.4%	0.238% (active)	-9.93% (active)	59.5%	18.6%	8.67% (active)	-2.81% (active)	-70.3% (active)	13.5%	-68.6% (active)	38.3%	18.8%
COc1cc2c(cc1OC)C(C)N(S(N)(=O)=O)CC2 (stereo unspecified)	82.3%	96.4%	97%	82.6%	105%	103%	97.9%	99.2%	105%	96.9%	93.1%	91.8%	110%	107%	103%	89.4%	98.1%	112%
O=C1/C(=C/c2cn(-c3ccccc3)nc2-c2ccccc2)SC(=S)N1C1CCCCC1	106%	114%	103%	108%	97.6%	108%	103%	117%	103%	102%	97%	114%	98.8%	96%	86.2%	90.1%	108%	102%
Fc1ccc(CNc2c3ccccc3nc3ccccc23)c(F)c1	25.2%	28.3%	40.2%	51.7%	-8.19% (active)	59.8%	35.7%	70.2%	75.4%	36.2%	47.4%	82.8%	66.5%	29.8%	10.2%	14.2%	41.3%	60%
Cc1[nH]c(C(=O)Nc2ccccc2OC2CCNCC2)c(Cl)c1Cl	10.1%	-45.2% (active)	1.61% (active)	68.7%	-72.8% (active)	109%	48.4%	-77.7% (active)	-19.1% (active)	33.8%	-4.05% (active)	74.2%	-40.3% (active)	1.77% (active)	-45% (active)	4.55% (active)	43.2%	32.8%
O=S(=O)(NCCCNc1nccc(-c2c(-c3ccc(F)c(O)c3)nc3occn23)n1)c1ccc(Cl)cc1	55.5%	40.4%	66.3%	118%	81.3%	64.4%	62.3%	95.3%	64%	96.4%	69.1%	79.4%	27.6%	97.8%	55.9%	32.8%	85.7%	70.2%
O=C(N(c1ccccc1)c1ccccc1)n1cc(I)c2nc(Cl)nc(Cl)c21	18.9%	0.0387% (active)	22.6%	63.7%	68.4%	60.9%	61.8%	25.8%	39.1%	42.4%	61.2%	47.4%	37.4%	26%	25.5%	25.7%	93.3%	44.1%
NS(=O)(=O)c1ccc(N=Nc2c(O)n(Cc3ccccc3)c3ccc(Cl)cc23)cc1	60.2%	90.7%	65.1%	86.8%	28.7%	74.3%	84%	89.4%	44.8%	82.5%	79.4%	81.2%	79.4%	79.9%	75.3%	69.3%	101%	88.5%
COc1ccccc1NC(=O)N=Nc1c(O)[nH]c2ccccc12	83.9%	84.8%	92.9%	86.7%	105%	97.8%	82%	107%	87.8%	94.1%	68.6%	97.9%	91%	84.4%	59%	93%	94.4%	94.8%
Cc1cc(N2CCN(CC(=O)Nc3ccc4c(ccn4C)c3)CC2)nc(N2CCCCCC2)n1	122%	76.1%	83.3%	100%	92.2%	84.4%	83.5%	82.6%	96.8%	91.5%	65.4%	89.7%	95.2%	93.6%	77.9%	85.6%	127%	93.1%
